# ELG1 DNA repair: qHTS screen for small molecules that inhibit ELG1-dependent DNA repair in human embryonic kidney (HEK293T) cells expressing luciferase-tagged ELG1; HEK293T ELG1-luciferase reporter, luminescence, 16 h; DNA damage induced by 5-fluorouridine; Potency, µM (highest dose often 46.1 µM), inactives show at the top dose activity change, negative = inhibition, hits mostly inhibitors; 2.3% of 330,000 active; AID 504467, 2011; further: on the % scale 0 is the no-effect control and ±100 the full control effect; nearly all actives have a fitted effect of over 55% in size
#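 Reporter activity after DNA damage by 5-fluorouridine is monitored. Compound-treated cells incubate 16 hr at 37 °C, then ONE-Glo is added for 30 min before luminescence reading.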
# ELG1 genotoxic: qHTS screen for small molecules that induce genotoxicity in human embryonic kidney (HEK293T) cells expressing luciferase-tagged ELG1 | HEK293T ELG1-luciferase reporter, luminescence, 16 h | Potency, µM (top dose mostly 46 µM), without a hit: at the top dose activity change, positive = activation, most hits filed as activators | 1.3% of 330,000 active; further: % of control where 0% means no effect; nearly all actives have a fitted effect of over 60% in size
#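 Luminescence read-out: rising ELG1-luciferase signal, reflecting elevated ELG1 protein under genetic stress, flags genotoxic compounds. Cells were treated for 16 hr at 37 °C before ONE-Glo detection.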
# SMN2 splice up: qHTS Assay for Enhancers of SMN2 Splice Variant Expression; 2.8% of 210,000 active; HEK293 SMN2-luciferase splicing reporter, luminescence, 30-36 h; Potency, µM (top dose mostly 46.1 µM), for inactives: at the top dose activity change, positive = activation, hits mostly activators; further: % of control where 0% means no effect; nearly all actives have a fitted effect of over 55% in size
#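 HEK293 cells carry an SMN2 […]–luciferase reporter in which exon 7 inclusion puts luciferase in frame. Cells were plated 10-12 h before compound addition, then incubated 30-36 h at 37C. ONE-Glo luminescence was read; sodium butyrate at 4.5 mM final served as control.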
# FLuc counter: qHTS profiling assay for firefly luciferase inhibitor/activator using purifed enzyme and Km concentrations of substrates (counterscreen for miR-21 project) | Luciferin 4-monooxygenase (Photinus pyralis), P08659 | purified FLuc, Km substrates, luminescence inhibition | Potency, µM (titrated, usually from 57.5 µM), without a hit: at the highest dose activity change, negative = inhibition, usual class: inhibitors | 6.9% of 360,000 active | AID 588342, 2011;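 further: plate controls were vehicle for no effect and reference inhibitor for full effect; nearly all actives have a fitted effect of over 55% in size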
# Target sequence (P08659 whole entry, looked up): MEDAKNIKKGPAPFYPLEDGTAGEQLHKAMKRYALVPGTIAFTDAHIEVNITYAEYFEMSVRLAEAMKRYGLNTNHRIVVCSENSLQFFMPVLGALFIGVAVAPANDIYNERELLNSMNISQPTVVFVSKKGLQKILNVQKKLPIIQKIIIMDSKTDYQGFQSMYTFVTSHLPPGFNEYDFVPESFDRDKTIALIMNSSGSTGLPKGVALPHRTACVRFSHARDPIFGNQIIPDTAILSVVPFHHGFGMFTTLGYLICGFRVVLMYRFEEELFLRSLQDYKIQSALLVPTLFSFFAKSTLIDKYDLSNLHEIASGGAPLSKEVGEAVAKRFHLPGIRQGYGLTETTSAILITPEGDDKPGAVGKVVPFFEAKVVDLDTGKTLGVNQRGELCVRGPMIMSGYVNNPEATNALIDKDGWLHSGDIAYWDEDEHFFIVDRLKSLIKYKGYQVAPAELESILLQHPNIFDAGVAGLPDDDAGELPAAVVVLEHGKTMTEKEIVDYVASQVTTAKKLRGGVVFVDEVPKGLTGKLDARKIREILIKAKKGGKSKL
#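 Purified P. pyralis luciferase (10nM final) with 10uM D-luciferin and 10uM ATP (Km levels) in 50mM Tris acetate pH 7.5, 10mM Mg acetate, 0.01% Tween-20, 0.05% BSA; qHTS 6-point titration, ~60 µM downward; luminescence read.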
# Rab9 promoter act: qHTS Assay for Rab9 Promoter Activators; Huh7 Rab9 promoter-luciferase reporter, luminescence, 24 h; Potency, µM (series often up to 9.22 µM), for inactives: top-dose activation, negative = inhibition, most hits filed as activators; 2.8% of 320,000 active; further: % of control where 0% means no effect; nearly all actives have a fitted effect of over 60% in size
#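 Huh7 cells stably carrying Rab9 promoter–luciferase reporter, plated 1500 cells/well, compound added after 2 h and incubated 24 h at 37 °C; luciferase luminescence then read after 10 min with detection reagent.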
# NPC1 prom act: qHTS Assay for NPC1 Promoter Activators; Huh7 NPC1 promoter luciferase reporter, 24 h; Potency, µM (series often up to 9.22 µM), without a hit: top-dose activation, hits mostly activators; 2.4% of 320,000 active; AID 485313, 2010; further: % of control where 0% means no effect; nearly all actives have a fitted effect of over 60% in size
#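 Stable NPC1-promoter luciferase Huh7 line; cpd (DMSO) 24 h, 37 °C, 5% CO2; Amplite luciferase reagent 10 min RT; luminescence readout. qHTS format.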
# * marks the source's active call; other numbers are inactive results; ? = inconclusive; · = no result given; [ ] = another dose, or the depositor's remark. Compounds with a hit are over-represented: about 9.4% of the library has one in this group of screens. The call rests on the fitted dose curve; in most records, active means well fitted curve in the direction sought with a large enough effect; inconclusive means small, poorly fitted or top-dose-only effect, or another doubt; inactive means no such curve, though single readings can be large; an effect the other way counts as inactive or inconclusive. Potency means the concentration at half of the fitted maximal effect.
SMILES,ELG1 DNA repair,ELG1 genotoxic,SMN2 splice up,FLuc counter,Rab9 promoter act,NPC1 prom act
N#Cc1ccc(CSc2nc3c(c(=O)[nH]2)CCCC3)cc1,·,·,·,0.9%,·,·
C=CCOc1c(Br)cc(/C=N/Nc2ccc(C(=O)O)cc2)cc1OCC,?,?,8.91µM*,30.1µM*,3.55µM*,2.82µM*
CCOC(=O)c1ccc([N+](=O)[O-])c(CS(=O)(=O)c2ccc(Cl)cc2)c1,-7.8%,-4.6%,·,3.9%,-6.8%[1.84 µM],-2.9%
Cc1ccc(-n2nc(C(=O)N(C)c3ccccc3Cl)c3c4ccccc4n(C)c3c2=O)cc1,·,·,1.2%,-0.8%,·,·
COC(=O)[C@]1(C)N[C@H](CN(C)S(=O)(=O)c2ccc(C(F)(F)F)cc2)[C@@H]2C(=O)N(C)C(=O)[C@@H]21,1.4%,2.0%,·,·,·,·
Fc1ccc(-n2ncc3c(SCc4cccnc4)ncnc32)cc1,?,23.1µM*,-32.1%,6.75µM*,?,24.8%
COc1nc(Nc2ccc(OC)c(Cl)c2)nc(OC)n1,14.6%,19.9%,-3.4%,-15.3%,4.0%,9.1%
COc1ccc(NC(=O)N(CCC(C)C)C(C)c2cccs2)c(OC)c1 (centres undefined),·,·,·,-1.8%,·,·
O=c1c(-c2cccc(Cl)c2)nc2cncnc2n1Cc1ccccc1Cl,·,·,-1.7%,·,·,·
COCCNC(=O)c1ccc(C)cc1C,?,0.4%,5.1%,-0.7%,-8.1%,-0.4%
CCOC(=O)c1sc(SCC(=O)Nc2ccc(N(C)C)cc2)nc1N,5.6%,13.0%,-6.8%,6.01µM*,-11.0%,-1.1%
C/C(=N\NC(=O)c1ccc(Cl)cc1)c1ccc(N2CCOCC2)cc1,23.6%,7.3%,6.2%,-3.7%,0.6%,-1.7%
O=C(Nc1cccc(-c2cn3ccccc3n2)c1)c1cccc(Cl)c1,?,-4.6%,-21.4%,2.39µM*,17.6%,-1.2%
OCC#CCSc1nnc(-c2ccc(Br)cc2)o1,?,20.6µM*,-9.6%,?,-3.6%,9.5%
Cc1ccc(NC(=O)Cc2ccc(Cl)c(Cl)c2)cc1S(=O)(=O)N(C)C,14.6µM*,-0.9%,-53.2%,-9.4%,-3.4%,-1.0%
CCc1ccc(Nc2n[n+](-c3ccccc3)c(-c3ccc(OCc4ccccc4)cc3)s2)cc1,13µM*,13.8%,·,?,-3.9%,-5.2%
Cc1ccc(/C=N/NC(=O)c2cccs2)cc1[N+](=O)[O-],?,9.1%,?,7.57µM*,?,?
Cc1c(Cc2ccccc2)sc(NC(=O)c2ccco2)c1C(N)=O,2.7%,7.8%,-14.7%,7.57µM*,-3.7%,3.7%
Cc1ccccc1NC(=O)Cn1c(=O)n(Cc2ccco2)c(=O)c2cccnc21,·,·,0.6%,-9.0%,·,·
Cc1ccc(NC(=O)C2CCN(S(=O)(=O)c3ccc4c(c3)CCCN4C(=O)C3CCC3)CC2)cc1,·,·,·,-10.3%,·,·
CCCCN(C)CC(O)Cn1cc(/C=C/C(=O)c2ccc(OC)c(OC)c2)c2ccccc21 (centres undefined),·,·,10.4%,-17.9%,·,·
CCOC(=O)C(=CNc1ccc(C)cc1C)C(=O)OCC,0.6%,-1.5%,1.8%,15.1µM*,-6.9%,-0.5%
COc1cc(/C=C2\SC(=O)N(c3ccc(Cl)cc3)C2=O)cc([N+](=O)[O-])c1O,-18.0%,-5.9%,-12.9%,-5.8%,-3.4%,-9.5%
CCc1nnc(NC(=O)c2ccc(OC)cc2OC)s1,?,?,2µM*,2.13µM*,0.447µM*,0.447µM*

# Assay outcomes as filed in PubChem.
